Data reported in PubChem BioAssay (NCATS).
Inconclusive results are not listed. Activity calls are given as the source filed them. Calls follow the shape of the dose curve; as a rule, active = well fitted curve in the direction sought with a large enough effect; inconclusive = small, poorly fitted or top-dose-only effect, or another doubt; inactive = no such curve, though single readings can be large; an effect the other way counts as inactive or inconclusive.

Key:
[1] = qHTS of pediatric cancer cell lines to identify multiple opportunities for drug repurposing: Primary screen for TC32 cells (AID 1347089); also: nearly all actives have a fitted effect of over 60% in size; also: potency is read from the fitted curve at half-maximal effect
Procedure, shortened: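 Measured quantity: luminescence from CellTiter-Glo, reflecting metabolically active TC32 cells following 48 h of compound. Curves came straight from multi-point titrations, with 8 or 11 points in primary and 11 in confirmatory screening.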

[2] = qHTS of pediatric cancer cell lines to identify multiple opportunities for drug repurposing: Primary screen for DAOY cells (AID 1347090); also: nearly all actives have a fitted effect of over 55% in size; also: potency is read from the fitted curve at half-maximal effect
Procedure, shortened: (§1)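 Cell viability, CellTiter-Glo luminescence; 500-1,000 cells/well, 8- or 11-point titration, 48 h compound exposure at 37 degrees C, 5% CO2. Controls: DMSO neutral, bortezomib 2.3 µM final as positive.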

[3] = qHTS of pediatric cancer cell lines to identify multiple opportunities for drug repurposing: Primary screen for SJ-GBM2 cells (AID 1347091); also: potency is read from the fitted curve at half-maximal effect
Procedure, shortened: as §1

[4] = qHTS of pediatric cancer cell lines to identify multiple opportunities for drug repurposing: Primary screen for A673 cells (AID 1347092); also: nearly all actives have a fitted effect of over 45% in size; also: potency is read from the fitted curve at half-maximal effect
Procedure, shortened: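 Cells are plated, rested 5 h, dosed by pintool, incubated 48 h, then lysed with CellTiter-Glo and read by luminescence. DMSO is the neutral control; bortezomib at 2.3 uM final is the positive control.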

[5] = qHTS of pediatric cancer cell lines to identify multiple opportunities for drug repurposing: Primary screen for SK-N-MC cells (AID 1347093); also: potency is read from the fitted curve at half-maximal effect
Procedure, shortened: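 Metabolically active cells were quantified by ATP-dependent luminescence (CellTiter-Glo, 15 min at room temperature) following 48 h treatment. Cells had been plated at 500-1,000 per well and settled for 5 h beforehand.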

[6] = qHTS of pediatric cancer cell lines to identify multiple opportunities for drug repurposing: Primary screen for BT-37 cells (AID 1347094); also: series mostly up to about 57 µM
Procedure, shortened: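 Cells plated at 500-1,000/well in growth medium, compounds added after 5 h. MIPE tested at 11 points (from 0.78 nM), NPC at 8 points (from 0.59 nM). CellTiter-Glo luminescence after 48 h; concentration-response curves from primary screen.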

Measured: Potency

CN1CCCN(C(c2ccccc2)c2ccc(Cl)cc2)CC1 (centres undefined)
inactive: [1] | [2]

CC(=O)OCC(=O)[C@@]1(O)[C@H](OC(C)=O)C[C@H]2[C@@H]3CCC4=CC(=O)C=C[C@]4(C)[C@@]3(F)[C@@H](O)C[C@@]21C
inactive: [1] | [2] | [3] | [4] | [5]

CC(=O)N1CCN(c2ccc(O)cc2)CC1
inactive: [1] | [2] | [3] | [4]

COc1cc(C(=O)NC2CCCNC2)cc(OC)c1OC (centres undefined)
inactive: [1] | [2] | [3] | [4] | [5]

CCN(CC)CC(=O)Oc1ccc(NC(C)=O)cc1
inactive: [1] | [2] | [3] | [4] | [5]

Nc1ccc([N+](=O)[O-])c(C(F)(F)F)c1
inactive: [1] | [2] | [3] | [4] | [5] | [6]

CC1c2ccccc2CN1NC(=O)c1ccc(Cl)c(S(N)(=O)=O)c1 (centres undefined)
inactive: [1] | [2] | [3] | [4] | [5] | [6]

CC(=O)Nc1ccn(C2COC(COC(=O)c3ccccc3)O2)c(=O)n1 (centres undefined)
active: [1] 1670 nM | [4] 1330 nM | [5] 750 nM
inactive: [2] | [3]

CCC1=C[C@@H]2CN(C1)Cc1c([nH]c3ccccc13)[C@@](C(=O)OC)(c1cc3c(cc1OC)N(C)[C@H]1[C@@](O)(C(=O)OC)[C@H](OC(C)=O)[C@]4(CC)C=CCN5CC[C@]31[C@@H]54)C2
active: [1] 26.4 nM | [2] 53.1 nM | [3] 8.4 nM | [4] 10.6 nM | [5] 16.8 nM

Nc1c(NC/C=C\COc2cc(CN3CCCCC3)ccn2)c(=O)c1=O
inactive: [1] | [2] | [3] | [4] | [5] | [6]
